NS1 inh – influenza NS1 inhibition | AID 2326 | 0.4% of 270,000 active | Potency, µM (top dose mostly 46.1 µM); calls by dose curve; note: actives are rising curves; nearly all actives have a fitted effect of over 50% in size
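Compounds were scored for reversing the slow growth caused by influenza A NS1 in S. cerevisiae, measured by optical density at 600 nm. Assay medium contained 2% galactose at pH 6.0; NS1-free yeast of the same strain were the positive control.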
LmPK inhibitor – inhibitors of Leishmania mexicana pyruvate kinase. Potency, µM (doses to about 57.5 µM), hits mostly inhibitors. 0.37% of 290,000 active. AID 1721. purified LmPK, Kinase-Glo ATP luminescence, 1 h. Q27686
Target sequence (Q27686 whole entry, looked up): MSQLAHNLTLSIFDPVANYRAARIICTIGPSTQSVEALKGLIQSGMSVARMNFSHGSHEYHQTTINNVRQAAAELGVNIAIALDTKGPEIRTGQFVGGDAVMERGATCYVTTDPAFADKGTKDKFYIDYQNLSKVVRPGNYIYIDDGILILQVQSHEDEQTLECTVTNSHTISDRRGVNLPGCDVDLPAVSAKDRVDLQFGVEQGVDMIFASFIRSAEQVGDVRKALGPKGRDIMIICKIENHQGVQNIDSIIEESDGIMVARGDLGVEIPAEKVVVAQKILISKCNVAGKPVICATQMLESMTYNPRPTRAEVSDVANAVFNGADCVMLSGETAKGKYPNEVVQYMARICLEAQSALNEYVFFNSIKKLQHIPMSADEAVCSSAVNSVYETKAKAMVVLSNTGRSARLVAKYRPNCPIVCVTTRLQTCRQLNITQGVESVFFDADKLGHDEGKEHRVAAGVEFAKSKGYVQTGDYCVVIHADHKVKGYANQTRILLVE
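Kinase-Glo luminescence read after 1 h RT reaction of 0.1 nM LmPK with 0.5 mM PEP and 0.1 mM ADP. Activity scaled between uninhibited and enzyme-free controls.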
Giardia FBPA inh-1 – Giardia lamblia aldolase inhibition | A8B2U2 | purified Giardia FBPA | Potency, µM (doses to about 59.6 µM), most hits filed as inhibitors | 0.71% of 290,000 active | AID 2451; note: nearly all actives have a fitted effect of over 55% in size
Target sequence (A8B2U2 whole entry, looked up): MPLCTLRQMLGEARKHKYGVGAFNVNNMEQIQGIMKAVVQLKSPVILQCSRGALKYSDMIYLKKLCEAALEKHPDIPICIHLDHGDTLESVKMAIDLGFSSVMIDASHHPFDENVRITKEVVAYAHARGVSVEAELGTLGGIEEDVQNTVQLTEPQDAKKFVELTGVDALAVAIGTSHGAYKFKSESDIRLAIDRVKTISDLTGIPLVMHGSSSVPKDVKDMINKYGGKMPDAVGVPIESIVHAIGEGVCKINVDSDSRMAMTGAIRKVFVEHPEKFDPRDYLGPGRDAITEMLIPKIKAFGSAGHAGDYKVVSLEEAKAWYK
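40 nM FBPA preincubated 10 min at RT with compound (up to 57.5 uM final), then substrate plus GAPDH/TPI/NAD/arsenate coupling and diaphorase/resazurin added. Fluorescence read after 20 min at RT, 525/598 nm.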
Sm TGR inh – S. mansoni TGR enzyme inhibition; purified TGR, DTNB reduction, TNB absorbance 405 nm; Potency, µM (doses to about 114 µM), actives largely listed as inhibitors; 3% of 360,000 active; note: nearly all actives have a fitted effect of over 60% in size
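First, TGR (20 nM dispensed) and NADPH were mixed with compound. Second, a 15 min room-temperature incubation followed. Third, further NADPH and then DTNB were added to start the reaction. Finally, TNB absorbance was monitored kinetically.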
RE007 growth inh – less growth of the S. pombe RE007 Vpr strain. AID 651644. S. pombe RE007 Vpr strain, BacTiter-Glo ATP luminescence, 24 h. Potency, µM (doses to about 92.2 µM), hits mostly inhibitors. 0.21% of 360,000 active; active = well fitted falling curve with a large enough effect; inconclusive = small, poorly fitted or top-dose-only effect; inactive = no such curve, though single readings can be large or run the other way; note: nearly all actives have a fitted effect of over 50% in size
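Fission yeast RE007 carrying one integrated HIV-1 vpr copy, seeded at OD 0.01 in PMG+AL medium with 23 nL pinned compound. Grown 24 h at 30 degrees; viability read by BacTiter-Glo luminescence after 5 min.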
Tb PYK inh – blocks Trypanosoma brucei pyruvate kinase | AID 624173 | 0.12% of 410,000 active | TbPYK enzyme, Kinase-Glo Plus ATP luminescence, 45 min | Q57TT1 | Potency, µM (top dose mostly 76.8 µM), usual class: inhibitors; note: nearly all actives have a fitted effect of over 50% in size
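TbPYK + substrate in 50 mM TEA pH 7.2, 100 mM KCl, 10 mM MgCl2, 0.05% BSA, 0.01% Tween-20; cpd pinned; ADP 130 uM final; 45 min RT; Kinase-Glo Plus 10 min; luminescence endpoint.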
Giardia growth – inhibitors of Giardia lamblia growth; Giardia lamblia trophozoite growth inhibition; AID 2785; 5% of 1,500 active; shares compounds with Giardia FBPA inh-1; Potency, µM (top dose mostly 57.5 µM), usual class: inhibitors;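 note: trophozoites exposed to compound for 48 h at 37 °C; nearly all actives have a fitted effect of over 70% in size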
Mammal cell tox – mammalian cytotoxicity of Giardia aldolase inhibitor hits. mammalian cell viability counter-screen, qHTS. shares compounds with Giardia FBPA inh-1. 4% of 1,500 active. Potency, µM (top dose mostly 57.5 µM), actives largely listed as inhibitors;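 note: Chinese hamster ovary cells used as mammalian cytotoxicity surrogate; viability measured as cellular ATP by luminescence; compound exposure lasted 48 h before reading; nearly all actives have a fitted effect of over 60% in size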
Giardia FBPA inh-2 – confirmation of Giardia fructose-bisphosphate aldolase inhibitors | shares compounds with Giardia FBPA inh-1 | purified Giardia aldolase enzyme activity, qHTS | Potency, µM (doses to about 57.5 µM), hits mostly inhibitors | 5% of 1,500 active | AID 2787; note: nearly all actives have a fitted effect of over 45% in size
Rabbit FBPA inh – selectivity test for Giardia aldolase inhibitors: rabbit aldolase; shares compounds with Giardia FBPA inh-1; Rabbit muscle FBPA enzyme inhibition, selectivity counter-screen; Potency, µM (doses to about 57.5 µM), most hits filed as inhibitors; 4% of 1,500 active; note: nearly all actives have a fitted effect of over 60% in size
GAPDH counter – counter-screen for Giardia aldolase inhibitors: GAPDH coupling enzyme. shares compounds with Giardia FBPA inh-1. GAPDH coupling enzyme counterscreen, biochemical, qHTS. Potency, µM (doses to about 57.5 µM), actives largely listed as inhibitors. 6% of 1,500 active. AID 2795; note: nearly all actives have a fitted effect of over 55% in size
Hits are given with their value; [ ] = another dose, or the depositor's remark. The list is not random: actives were taken first. Their share in the collection is about 3.5%. Unless noted, calls come from the whole dose curve; as a rule, active = well fitted curve in the direction sought with a large enough effect; inconclusive = small, poorly fitted or top-dose-only effect, or another doubt; inactive = no such curve, though single readings can be large; an effect the other way counts as inactive or inconclusive.

CCN(CCNCC(O)COCc1ccc(Cl)cc1)c1cccc(C)c1 (stereo not drawn) was read as LmPK inhibitor inactive, Giardia FBPA inh-1 22µM, Sm TGR inh inactive, RE007 growth inh inactive, Tb PYK inh inactive, Giardia growth inactive, Mammal cell tox inactive, Giardia FBPA inh-2 inactive, Rabbit FBPA inh inactive and GAPDH counter inactive.
Screening CCc1ccc2oc(C(=O)N(Cc3ccc(N(C)C)cc3)Cc3ccco3)c(C)c2c1 returned Sm TGR inh inactive and Tb PYK inh inactive.
`CC(=O)N1CCc2c(sc3c2c(=O)n(-c2ccc(C)cc2)c(=O)n3Cc2ccccc2C)C1` gave Sm TGR inh inactive and Tb PYK inh inactive.
For O=[N+]([O-])c1ccc2c(c1)ncn2-c1ccccc1 the results were NS1 inh inactive, LmPK inhibitor inactive, Giardia FBPA inh-1 inactive, Sm TGR inh inactive, RE007 growth inh inactive and Tb PYK inh inactive.
Cc1ccc(C(=O)N/N=C\c2ccccn2)cn1 was read as NS1 inh inactive, LmPK inhibitor inactive, Giardia FBPA inh-1 7.92µM, Sm TGR inh inactive, RE007 growth inh inactive, Tb PYK inh inactive, Giardia growth inactive, Mammal cell tox inactive, Giardia FBPA inh-2 inactive, Rabbit FBPA inh inactive and GAPDH counter inactive.
`COCCNC(=S)NNc1ccc(Cl)c(C(=O)O)c1` gave NS1 inh inactive, LmPK inhibitor inactive, Giardia FBPA inh-1 7.1µM, Sm TGR inh inactive, RE007 growth inh inactive, Tb PYK inh inactive, Giardia growth inconclusive, Mammal cell tox inactive, Giardia FBPA inh-2 inactive, Rabbit FBPA inh inactive and GAPDH counter inactive.
Cc1ccc(-c2cc3nc(-c4ccccc4)cc(N)n3n2)cc1 was read as NS1 inh inactive, LmPK inhibitor inactive, Giardia FBPA inh-1 inactive, Sm TGR inh inactive, RE007 growth inh inactive and Tb PYK inh inactive.
For S=C(Nc1ccccn1)c1ccccn1 the results were NS1 inh inactive, LmPK inhibitor inconclusive, Giardia FBPA inh-1 3.15µM, Sm TGR inh inactive, RE007 growth inh inactive, Tb PYK inh inconclusive, Giardia growth inactive, Mammal cell tox 12.6µM, Giardia FBPA inh-2 inconclusive, Rabbit FBPA inh inactive and GAPDH counter inconclusive.
For CC(C)n1c(=O)[nH][nH]c1=S the results were NS1 inh inactive, LmPK inhibitor inactive, Giardia FBPA inh-1 18µM, Sm TGR inh inactive, RE007 growth inh inactive, Tb PYK inh 3.5µM, Giardia growth inactive[10.4 µM], Mammal cell tox inactive, Giardia FBPA inh-2 inactive, Rabbit FBPA inh 32µM and GAPDH counter inactive.
COc1cccc(C(=O)N2CCN(Cc3ccccc3Br)CC2)c1 was read as NS1 inh inactive, LmPK inhibitor inactive, Giardia FBPA inh-1 15.8µM, Sm TGR inh inactive, RE007 growth inh inactive, Tb PYK inh inactive, Giardia growth inactive[10.4 µM], Mammal cell tox inactive, Giardia FBPA inh-2 inactive, Rabbit FBPA inh inactive and GAPDH counter inactive.
`O=S(=O)(/N=C(/NC(=S)Nc1ccccc1)c1ccccc1)c1ccc(Cl)cc1` gave NS1 inh inactive, LmPK inhibitor inactive, Giardia FBPA inh-1 18µM, Sm TGR inh inconclusive, RE007 growth inh inactive, Tb PYK inh inactive, Giardia growth inconclusive, Mammal cell tox inactive, Giardia FBPA inh-2 inactive, Rabbit FBPA inh inactive and GAPDH counter inactive.
Screening Cc1cccc(C(=O)Nc2nnc(S(=O)(=O)N(C)c3ccccc3C)s2)c1 returned Sm TGR inh inactive and Tb PYK inh inactive.
COc1ccccc1NC(=O)Cn1nnc(C(=O)Nc2ccccc2Br)c1N was read as Sm TGR inh inactive and Tb PYK inh inactive.
O=C(NN1C(=O)CSC1=S)c1cccnc1 was read as NS1 inh inactive, LmPK inhibitor inactive, Giardia FBPA inh-1 16µM, Sm TGR inh inactive, RE007 growth inh inactive, Tb PYK inh inactive, Giardia growth inactive, Mammal cell tox inactive, Giardia FBPA inh-2 inactive, Rabbit FBPA inh inactive and GAPDH counter inactive.
CC(=O)c1ccc(N=Nc2c(C)[nH]n(-c3ccccc3)c2=O)cc1 was read as NS1 inh inactive, LmPK inhibitor inactive, Giardia FBPA inh-1 7.1µM, Sm TGR inh inactive, RE007 growth inh inactive, Tb PYK inh inactive, Giardia growth inconclusive, Mammal cell tox inactive, Giardia FBPA inh-2 inactive, Rabbit FBPA inh inactive and GAPDH counter inactive.
`N#Cc1cc2cc3c(cc2nc1N1CCCCC1)OCCO3` gave NS1 inh inactive, LmPK inhibitor inactive, Giardia FBPA inh-1 6.29µM, Sm TGR inh inactive, RE007 growth inh inactive, Tb PYK inh inactive, Giardia growth 56.2µM, Mammal cell tox inactive, Giardia FBPA inh-2 inactive, Rabbit FBPA inh inactive and GAPDH counter inactive.
CCOCCCNC(=O)C1CCCN(c2ncnc3onc(C)c23)C1 (stereo not drawn) was read as Sm TGR inh inactive and Tb PYK inh inactive.
COC(=O)c1c(C)sc(-c2c(-c3ccc(OC)c(F)c3)[nH]c3c2c(=O)n(C)c(=O)n3C)c1O was read as Sm TGR inh inactive and Tb PYK inh inactive.
For Cc1ccc2nc3c(cc(C#N)c(=O)n3-c3nnc(SCc4ccccc4)s3)c(=O)n2c1 the results were Sm TGR inh inactive and Tb PYK inh inactive.
For COCCn1c(NC(=S)NC(=O)C2CC2)cc(=O)[nH]c1=O the results were NS1 inh inactive, LmPK inhibitor inactive, Giardia FBPA inh-1 7.1µM, Sm TGR inh inactive, RE007 growth inh inactive, Tb PYK inh inactive, Giardia growth inactive, Mammal cell tox inactive, Giardia FBPA inh-2 inactive, Rabbit FBPA inh inactive and GAPDH counter inactive.
For CC1=NN(c2ccccc2)C(=O)C1N=Nc1cccc(O)c1 (stereo not drawn) the results were NS1 inh inactive, LmPK inhibitor inactive, Giardia FBPA inh-1 10µM, Sm TGR inh inactive, RE007 growth inh inactive, Tb PYK inh inactive, Giardia growth inconclusive, Mammal cell tox inactive, Giardia FBPA inh-2 inactive, Rabbit FBPA inh inactive and GAPDH counter inactive.
For C[N+]1(C)CCN(C[C@@](O)(c2ccccc2)C2CCCCC2)CC1 the results were Tb PYK inh inactive.

Compound activity deposited in PubChem by National Center for Advancing Translational Sciences (NCATS).
